# Reference: PubChem BioAssay
# Unmarked numbers belong to inactive results. For some assays here: Entries with a potency or affinity are not part of this list. Activity calls are given as the source filed them. Unless noted, how the calls were made is not given here.
# Columns and labels:
# [1] = antimalarial activity against Dd2 strain (AID 2302;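 active means growth inhibition above 50% at the single 2 µM test dose, taken to imply half-maximal potency below 2 µM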;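 further: 0% = DMSO untreated growth and 100% = chloroquine plus artemisinin killed control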); details: P. falciparum Dd2 in RBCs, LDH growth readout, 72 h; at 2 µM; hits give high values
# [2] = human hepatoma cell viability loss – ATP luminescence, cytotoxicity control for P. falciparum antimalarial project, primary screen (AID 2303;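 active means inhibition above 50%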;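 further: 0% = DMSO wells and 100% = digitonin-killed cells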); details: HepG2 viability, 24-48 h, at 10 µM, hits give high values
# [3] = target: L-lactate dehydrogenase (Plasmodium falciparum (isolate CDC / Honduras)) (UniProt Q27743); experiment: PfLDH activity inhibition – cell lysate, 3D7 strain, counter-screen for P. falciparum growth inhibition project (AID 2304);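 further: 0% = vehicle and 100% = reference inhibitor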; details: P. falciparum 3D7 crude extract, LDH APAD/NBT absorbance; at 2 µM; hits give high values
# Chain of L-lactate dehydrogenase (Plasmodium falciparum (isolate CDC / Honduras)) (Q27743 whole entry, looked up): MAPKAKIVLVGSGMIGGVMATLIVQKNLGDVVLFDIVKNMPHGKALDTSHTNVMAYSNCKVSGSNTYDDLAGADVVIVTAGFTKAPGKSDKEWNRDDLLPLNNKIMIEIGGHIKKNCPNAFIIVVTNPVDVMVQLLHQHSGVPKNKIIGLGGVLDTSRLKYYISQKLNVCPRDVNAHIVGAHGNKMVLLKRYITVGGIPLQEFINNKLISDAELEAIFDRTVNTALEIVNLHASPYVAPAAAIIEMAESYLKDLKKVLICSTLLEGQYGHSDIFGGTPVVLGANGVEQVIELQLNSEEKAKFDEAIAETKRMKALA
# [4] = inhibition of 3D7 malaria parasite growth – strain 3D7 (AID 2306);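 further: 0% = DMSO wells and 100% = chloroquine plus artemisinin control wells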; details: P. falciparum 3D7 erythrocytic growth, LDH absorbance, 72 h; at 2 µM; hits give high values
# [5] = target: Calcium-dependent protein kinase 1 (Plasmodium falciparum (isolate 3D7)) (UniProt P62344); experiment: PfCDPK1 kinase inhibitors, biochemical, TCAMS library (AID 1159585; cut-off not given, nearly all actives have IC50 up to about 0.98 µM;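 further: inhibitors leave more ATP so luminescence rises with inhibition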); details: recombinant PfCDPK1, Kinase-Glo ATP depletion luminescence
# Chain of Calcium-dependent protein kinase 1 (Plasmodium falciparum (isolate 3D7)) (P62344 whole entry, looked up): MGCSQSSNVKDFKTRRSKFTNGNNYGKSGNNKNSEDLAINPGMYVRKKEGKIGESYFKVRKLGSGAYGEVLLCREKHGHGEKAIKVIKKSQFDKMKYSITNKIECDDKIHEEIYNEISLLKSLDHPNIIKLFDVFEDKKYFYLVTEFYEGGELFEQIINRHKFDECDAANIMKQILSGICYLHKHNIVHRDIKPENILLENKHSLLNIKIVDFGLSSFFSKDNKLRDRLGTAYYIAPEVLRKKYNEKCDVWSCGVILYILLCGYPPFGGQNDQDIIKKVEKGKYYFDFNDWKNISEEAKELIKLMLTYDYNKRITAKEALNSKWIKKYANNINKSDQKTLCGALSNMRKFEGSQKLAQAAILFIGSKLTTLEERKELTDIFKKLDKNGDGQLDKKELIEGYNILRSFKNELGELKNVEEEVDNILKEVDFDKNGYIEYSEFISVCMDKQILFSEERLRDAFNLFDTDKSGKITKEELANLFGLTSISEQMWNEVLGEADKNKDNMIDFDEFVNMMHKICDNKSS
# [6] = target: Plasmodium falciparum protein kinase 6 (PK6, PF3D7_1337100) (UniProt Q8IDW1); experiment: PfPK6 kinase inhibitors, biochemical, TCAMS library (AID 1159586); details: recombinant PfPK6, Kinase-Glo ATP depletion luminescence
# Chain of Plasmodium falciparum protein kinase 6 (PK6, PF3D7_1337100) (Q8IDW1 1-305): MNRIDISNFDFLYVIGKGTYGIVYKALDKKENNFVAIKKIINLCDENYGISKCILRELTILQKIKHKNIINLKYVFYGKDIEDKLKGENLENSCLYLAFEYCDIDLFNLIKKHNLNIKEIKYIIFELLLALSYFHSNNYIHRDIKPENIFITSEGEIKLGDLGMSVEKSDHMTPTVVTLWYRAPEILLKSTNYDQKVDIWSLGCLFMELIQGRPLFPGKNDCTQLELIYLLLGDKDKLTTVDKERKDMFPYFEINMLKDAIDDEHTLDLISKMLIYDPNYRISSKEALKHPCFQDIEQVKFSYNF
# [7] = target: Protein kinase 7 (PK7), Plasmodium falciparum 3D7 (PF3D7_0213400) (UniProt Q7YTF7); experiment: inhibition of Plasmodium PK7 catalytic activity – biochemical, TCAMS antimalarial set, Kinase-Glo luminescence (AID 1159587); details: recombinant PfPK7, Kinase-Glo ATP depletion luminescence
# Chain of Protein kinase 7 (PK7), Plasmodium falciparum 3D7 (PF3D7_0213400) (Q7YTF7 1-343): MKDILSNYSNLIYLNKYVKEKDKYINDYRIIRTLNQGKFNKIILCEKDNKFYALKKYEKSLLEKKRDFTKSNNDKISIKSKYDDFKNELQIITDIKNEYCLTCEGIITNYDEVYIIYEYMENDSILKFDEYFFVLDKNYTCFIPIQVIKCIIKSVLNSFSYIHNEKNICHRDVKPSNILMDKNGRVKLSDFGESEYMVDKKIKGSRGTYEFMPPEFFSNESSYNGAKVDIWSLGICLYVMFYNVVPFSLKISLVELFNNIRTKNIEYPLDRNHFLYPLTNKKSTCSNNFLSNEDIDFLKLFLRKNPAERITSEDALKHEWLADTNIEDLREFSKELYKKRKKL
# [8] = target: Calcium-dependent protein kinase 4 (Plasmodium falciparum (isolate 3D7)) (UniProt Q8IBS5); experiment: PfCDPK4 kinase inhibitors, biochemical, TCAMS library (AID 1159588; cut-off not given, nearly all actives have IC50 up to about 0.91 µM); details: recombinant PfCDPK4, Kinase-Glo ATP depletion luminescence
# Chain of Calcium-dependent protein kinase 4 (Plasmodium falciparum (isolate 3D7)) (Q8IBS5 whole entry, looked up): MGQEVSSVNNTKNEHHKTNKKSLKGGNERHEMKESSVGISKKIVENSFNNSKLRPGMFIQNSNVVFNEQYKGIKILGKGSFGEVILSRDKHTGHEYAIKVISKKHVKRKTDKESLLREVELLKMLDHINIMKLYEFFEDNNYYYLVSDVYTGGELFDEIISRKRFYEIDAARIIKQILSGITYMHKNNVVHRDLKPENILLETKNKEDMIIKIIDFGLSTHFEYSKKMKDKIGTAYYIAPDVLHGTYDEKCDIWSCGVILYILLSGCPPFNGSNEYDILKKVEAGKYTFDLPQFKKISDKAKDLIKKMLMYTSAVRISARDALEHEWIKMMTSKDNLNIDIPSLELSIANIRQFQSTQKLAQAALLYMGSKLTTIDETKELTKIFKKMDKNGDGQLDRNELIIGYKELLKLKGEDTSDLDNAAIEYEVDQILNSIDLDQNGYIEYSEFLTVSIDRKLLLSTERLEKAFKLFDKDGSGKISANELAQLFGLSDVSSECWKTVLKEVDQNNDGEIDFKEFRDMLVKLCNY
Compound,growth inhibition [1],inhibition [2],inhibition [3],growth inhibition [4],outcome [5],outcome [6],outcome [7],outcome [8]
CCN(CC)CCN(Cc1ccc(-c2ccc(C(F)(F)F)cc2)cc1)C(=O)Cn1c(CCc2cc(F)cc(F)c2)nc(=O)c2ccccc21,80% (active),30%,2%,91% (active),inactive,inactive,inactive,inactive
O=C(Nc1ccc(Cn2ncc(N3CCCNCC3)c(Cl)c2=O)cc1)Nc1ccc(F)cc1[N+](=O)[O-],-3%,11%,-4%,90% (active),inactive,inactive,inactive,inactive
O=C(Nc1ccc(-c2nc3ccccc3[nH]2)cc1)c1ccc(-c2cccc([N+](=O)[O-])c2)o1,97% (active),47%,-2%,101% (active),inactive,inactive,inactive,inactive
CCOc1ccc(-c2cc3nc(C4CCNCC4)c(C(=O)Nc4ccc(C)cc4Cl)cn3n2)cc1,22%,63% (active),2%,95% (active),inactive,inactive,inactive,inactive
O=[N+]([O-])c1cccc(CNC2CCN(Cc3ccc(C(F)(F)F)cc3)CC2)c1,28%,0%,1%,99% (active),inactive,inactive,inactive,inactive
Cc1[nH]c(C)c(C(F)(F)F)c(=O)c1-c1ccc(Oc2ccc(OC(F)(F)F)cc2)cc1,96% (active),0%,-6%,97% (active),inactive,inactive,inactive,inactive
Cc1cccc2[nH]c(-c3cccc(-c4ccc(NC(=O)CC5NC(=O)c6ccccc65)cc4)c3)nc12 (stereo not given),67% (active),30%,-7%,100% (active),inactive,inactive,inactive,inactive
Cc1c(Cn2ncc(N3C[C@@H](C)N[C@@H](C)C3)c(Cl)c2=O)cccc1NC(=O)Nc1ccc(-c2ccccc2)cc1,35%,97% (active),-6%,97% (active),inactive,inactive,inactive,inactive
Cc1ncccc1C(=O)Nc1cccc(-c2cccc(-c3nc4c(C)cccc4[nH]3)c2)c1,69% (active),6%,4%,93% (active),inactive,inactive,inactive,inactive
O=C(/C=C/c1ccc(Cl)c(Cl)c1)NCCCCCN1CC[C@H](NC(=O)c2sc3ccccc3c2Cl)C1,3%,26%,-2%,97% (active),inactive,inactive,inactive,inactive
O=C(NCc1ccc(Cl)c(Cl)c1)c1cc(CNC2CCNCC2)ccc1O,2%,2%,4%,82% (active),inactive,inactive,inactive,inactive
CC1(C)CN(CCC2CCC(NC(=O)/C=C/c3ccc(F)cc3F)CC2)Cc2ccc(C#N)cc21 (stereo not given),77% (active),39%,-6%,88% (active),inactive,inactive,inactive,inactive
CNCCNCc1ccc(-c2ccc(-c3nc4ccc(F)cc4[nH]3)s2)cc1,55% (active),22%,2%,99% (active),inactive,inactive,inactive,inactive
O=C(Nc1ccc(-c2ccc(-c3nc4ccc(C(F)(F)F)cc4[nH]3)cc2)cc1)Nc1ccc(F)c(F)c1F,100% (active),39%,3%,99% (active),inactive,inactive,inactive,inactive
O=C(N[C@@H](Cc1ccccc1)[C@H](O)CNCCC(F)(F)F)c1cccc(OCC2CC2)c1,95% (active),0%,-1%,98% (active),inactive,inactive,inactive,inactive
CCCCCCN1CCN(Cc2cccc(NC(=O)c3ccc(Cl)c(Cl)c3)c2)CC1,51% (active),31%,-4%,85% (active),inactive,inactive,inactive,inactive
O=S(=O)(Nc1cccc(CCN2CCC(N3CCCCC3)CC2)c1)c1ccc(Oc2ccccc2)nc1,-4%,8%,-2%,99% (active),inactive,inactive,inactive,inactive
CCCCn1c(C(C)Oc2ccc(Cl)cc2Cl)nc2cc(S(N)(=O)=O)ccc21 (stereo not given),45%,24%,-2%,94% (active),inactive,inactive,inactive,inactive
CCCCN(C(=O)c1ccccc1Cl)c1nnc(-c2ccccc2C)s1,86% (active),12%,0%,90% (active),inactive,inactive,inactive,inactive
COc1ccc(NC(=O)Nc2ccc(-c3ccc(-c4nc5ccccc5[nH]4)cc3)cc2)cc1,27%,22%,5%,100% (active),inactive,inactive,inactive,inactive

Compound,growth inhibition [1],inhibition [2],inhibition [3],growth inhibition [4],outcome [5],outcome [6],outcome [7],outcome [8]
Cc1cc(C(F)(F)F)n2nc(C(=O)N(Cc3cncn3Cc3cccc(F)c3)CC3CC3)cc2n1,92% (active),-2%,3%,101% (active),inactive,inactive,inactive,inactive
CS(=O)(=O)NCCCNCc1ccc(-c2ccc(-c3nc4ccc(F)cc4[nH]3)s2)cc1,30%,23%,1%,95% (active),inactive,inactive,inactive,inactive
Cc1ccc2ncc(Cl)c(CCN3CCC(NCc4ccc5c(n4)NC(=O)CS5)CC3)c2n1,12%,13%,-3%,90% (active),inactive,inactive,inactive,inactive
N#Cc1ccc(N(CCOc2ccc(Cl)c(F)c2)Cc2ccccc2C(F)(F)F)cc1C(F)(F)F,43%,17%,-2%,101% (active),inactive,inactive,inactive,inactive
CCN(CC)CCN(Cc1ccc(-c2ccc(Cl)cc2)cc1)C(=O)Cn1cc(CN(C)C)c(=O)nc1SCc1ccc(F)cc1,99% (active),49%,1%,99% (active),inactive,inactive,inactive,inactive
CCCCCN1CCCC(NS(=O)(=O)c2cccc(C(=O)Nc3cccc(C(F)(F)F)c3)c2)C1 (stereo not given),5%,22%,-2%,86% (active),inactive,inactive,inactive,inactive
COc1ccc(CNC(=O)c2cnc3c(O)cccc3c2Nc2cccc(NC(=O)c3ccc(-c4ccccc4)cc3)c2)cc1,83% (active),42%,6%,90% (active),inactive,inactive,inactive,inactive
CN(CC(=O)Nc1cc(C(F)(F)F)ccc1-n1cncn1)Cc1nc2ccccc2s1,64% (active),3%,0%,87% (active),inactive,inactive,inactive,inactive
Cc1ccc(NC(=O)c2ccc(Cl)c(Cl)c2)cc1-c1ccc(C(=O)Nc2ccncc2)cc1,79% (active),39%,-3%,99% (active),inactive,inactive,inactive,inactive
COc1ccc2[nH]cc(C3CCN(CCCCCNC(=O)c4ccc(-c5ccccc5)cc4)CC3)c2c1,16%,50% (active),-8%,96% (active),inactive,inactive,inactive,inactive
CN(C)CCOc1cc(NC(=O)Nc2ccc(-c3ccccc3)cc2)ccc1I,45%,9%,-3%,101% (active),inactive,inactive,inactive,inactive
Cc1cnc(C(=O)Nc2cccc(-c3cccc(-c4nc5ccc(F)cc5[nH]4)c3)c2)cn1,24%,25%,-1%,99% (active),inactive,inactive,inactive,inactive
Cc1[nH]c(C)c(-c2ccc(-c3ccc(C(F)F)cc3)nc2)c(=O)c1Cl,96% (active),0%,-2%,97% (active),inactive,inactive,inactive,inactive
CC(CNC(=O)C(c1cc2ccccc2o1)N1CCN(C(c2ccccc2)c2ccccc2)CC1)c1ccccc1 (stereo not given),89% (active),2%,-5%,99% (active),inactive,inactive,inactive,inactive
O=C(NCc1ccc(F)cc1)Nc1cccc(-c2ccc(-c3nc4ccc(F)cc4[nH]3)cc2)c1,96% (active),7%,-3%,101% (active),inactive,inactive,inactive,inactive
O=C(NCc1cccs1)[C@H](Cc1ccccc1)Nc1ccnc(NCC2CCCCC2)n1,67% (active),5%,-2%,83% (active),inactive,inactive,inactive,inactive
COc1ccc2nccc([C@@H](O)CN3CCC(NC(=O)[C@@H]4Cc5ccccc5CN4C(=O)OC(C)(C)C)CC3)c2c1,61% (active),15%,4%,92% (active),inactive,inactive,inactive,inactive
O=C(/C=C/c1ccc(Cl)c(Cl)c1)NC1CCC(CN2CCC(c3nc4ccccc4n3CCCO)CC2)CC1 (stereo not given),28%,28%,-5%,99% (active),inactive,inactive,inactive,inactive
O=C(Nc1ccc(Cl)cc1)Nc1cccc(-c2cccc(-c3nc4ccc(C(F)(F)F)cc4[nH]3)c2)c1,97% (active),87% (active),1%,99% (active),inactive,inactive,inactive,inactive
O=C(NCc1cccc(F)c1)Nc1ccc(-c2ccc(-c3nc4ccc(C(F)(F)F)cc4[nH]3)cc2)cc1,24%,46%,0%,100% (active),inactive,inactive,inactive,inactive
